In PubChem BioAssay (NCI):
This is part of a sample that, as a whole, favours compounds with a hit. Of some 83,000 tested, about 20% had one in any assay.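 The test compound was applied at a single concentration to cells in 96-well plates for 48 hours, and percent growth was recorded.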

Legend:
Experiment in all cases: NCI-60 one-dose screen, 48 h (100 = growth as untreated, 0 = no growth, -100 = all killed)
Details in all cases: 10 µM unless noted; active = growth percent below 10; inactive = the rest
[1] = test system: NCI-H23 lung
[2] = test system: NCI-H226 lung
[3] = test system: NCI-H322M lung
[4] = test system: HOP-62 NSCLC
[5] = test system: NCI-H460 lung
[6] = test system: NCI-H522 lung
[7] = test system: A549/ATCC NSCLC
[8] = test system: 786-0 renal
[9] = test system: COLO 205 colon
[10] = test system: DU-145 prostate
[11] = test system: K-562 leukemia
[12] = test system: MALME-3M melanoma
[13] = test system: MDA-MB-231 breast
[14] = test system: RXF 393 renal
[15] = test system: SF-268 CNS
[16] = test system: SF-295 CNS
[17] = test system: SF-539 CNS
[18] = test system: UACC-257 melanoma
[19] = test system: M14 melanoma
[20] = test system: HCT-15 colon

Measured: growth

CCOC(=O)c1c2c(c(C)n1Cc1ccc(OC)cc1)-c1nc(N)ncc1CC2
inactive: [1] 125% | [2] 92.2% | [3] 113% | [4] 83.5% | [5] 111% | [6] 114% | [7] 110% | [8] 98.5% | [9] 116% | [10] 116% | [11] 88.8% | [12] 132% | [13] 97.2% | [14] 116% | [15] 110% | [16] 104% | [17] 112% | [18] 121% | [19] 106% | [20] 113%

Cc1c(NCc2nnc3n(Cc4ccccc4)c(=O)c4c5c(sc4n23)CCCC5)c(=O)n(-c2ccccc2)n1C
inactive: [1] 92.4% | [2] 94.8% | [3] 92.2% | [4] 105% | [5] 98.9% | [6] 71.3% | [7] 66.7% | [8] 72.3% | [9] 101% | [10] 75.6% | [11] 53.5% | [12] 113% | [13] 96.5% | [14] 84.5% | [15] 74.1% | [16] 67.2% | [17] 103% | [18] 80.9% | [19] 83.2% | [20] 94.6%

C=C(C[C@@](O)(C(=O)Oc1ccccc1)C(=O)C1CCCCC1)c1ccccc1
inactive: [1] 103% | [2] 108% | [3] 112% | [4] 108% | [5] 107% | [6] 91.8% | [7] 92.2% | [8] 98.9% | [9] 120% | [10] 110% | [11] 107% | [12] 101% | [13] 99.9% | [14] 91.4% | [15] 99.6% | [16] 100% | [17] 98.4% | [18] 92.8% | [19] 106% | [20] 109%

Clc1ccc(CCC(Cn2ccnc2)Sc2c(Cl)cccc2Cl)cc1 (stereo not given)
inactive: [1] 42.5% | [2] 90.6% | [3] 81.3% | [4] 83% | [5] 47.3% | [6] 20.3% | [7] 61.2% | [8] 56.4% | [9] 57.7% | [10] 94.2% | [11] 30.5% | [12] 60.3% | [13] 55.5% | [14] 67.4% | [15] 87.1% | [16] 43.4% | [17] 91.5% | [18] 83.4% | [19] 54.9% | [20] 34%

CCCCC1Nc2nc(SC)n(C)c(=O)c2CN(Cc2ccccc2)C1=O (stereo not given)
inactive: [1] 98.4% | [2] 84.9% | [3] 90.6% | [4] 97.9% | [5] 104% | [6] 76% | [7] 94.5% | [8] 78.4% | [9] 112% | [10] 112% | [11] 141% | [12] 132% | [13] 94.5% | [14] 77.2% | [15] 100% | [16] 94.9% | [17] 85.2% | [18] 90.1% | [19] 89.8% | [20] 81.9%

CCOC(=O)c1c2c(c(C)n1Cc1ccccc1)-c1nc(N)ncc1CC2
inactive: [1] 93.9% | [2] 83.7% | [3] 94.7% | [4] 82.4% | [5] 102% | [6] 96.7% | [7] 104% | [8] 92% | [9] 131% | [10] 120% | [11] 94.2% | [12] 168% | [13] 79.3% | [14] 120% | [15] 104% | [16] 229% | [17] 103% | [18] 144% | [19] 111% | [20] 99.4%

O=C(Nc1ccc(Cl)cc1Cl)Nc1ccc(-c2cccnc2)cc1N1CCC(CO)CC1
inactive: [1] 29% | [2] 55.4% | [3] 61.5% | [4] 42% | [5] 35.1% | [6] 53.4% | [7] 27.2% | [8] 52.3% | [9] 16.1% | [10] 54.2% | [11] 17.7% | [12] 41.3% | [13] 13.6% | [14] 49.5% | [15] 48.4% | [16] 81.6% | [17] 30.9% | [18] 47.8% | [19] 36% | [20] 26.8%

c1ccc(-c2nnc(Nc3nnc(-c4ccccc4)s3)s2)cc1
inactive: [1] 109% | [2] 101% | [3] 86.9% | [4] 101% | [5] 101% | [6] 104% | [7] 103% | [8] 106% | [9] 116% | [10] 112% | [11] 111% | [12] 101% | [13] 102% | [14] 105% | [15] 103% | [16] 102% | [17] 101% | [18] 99.1% | [19] 105% | [20] 102%
